Data as given in PubChem BioAssay.
Active and inactive are the calls of the source.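 The calls were made as follows: active = mean z-score across replicates of 1.96 or higher in either the MELAS or the Rieske mutant cell line; inactive = the rest.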

assay: survival rescue of mitochondrial mutant cells in low glucose, primary screen, MELAS cybrids, Rieske KO mouse fibroblasts, CellTiter-Glo (AID 1508586); details: MELAS cybrid survival, CellTiter-Glo 48 h, stronger effect = higher value;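 also: test concentration not given here; z relative to plate mean and SD of compound and empty wells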

Row | SMILES | z-score
1 | CCn1nc(C(=O)N2CCCCC2)c2c1CCC(NCc1ccc3c(c1)OCO3)C2 (stereo not given) | -0.251 (inactive)
2 | CN(C)C1CCN(C(=O)c2cc(-c3ccccc3)cc(S(=O)(=O)N3CCSCC3)c2)C1 (stereo not given) | 0.666 (inactive)
3 | COc1ccc(CCNC2CCc3c(c(C(=O)N(C)C)nn3CC3CCCCC3)C2)cc1 (stereo not given) | -0.342 (inactive)
4 | COC1CN(C(=O)Cn2nc(-c3ccccc3)c3ccccc3c2=O)CC(=O)N(Cc2ccccc2)C1 (stereo not given) | -0.199 (inactive)
5 | C=CCn1nc(C(=O)N2CCCC2)c2c1CCC(NCc1ccccc1OC(F)(F)F)C2 (stereo not given) | 0.124 (inactive)
6 | COCCN1C(=O)N(C(C)C)C(=O)C12CCN(Cc1c(F)cccc1Cl)CC2 | -0.424 (inactive)
7 | O=C1N[C@H](Cc2ccc(O)cc2)C(=O)N2CCN(C(=O)c3cccc4ccccc34)C[C@H]12 | 0.285 (inactive)
8 | COCC(=O)Nc1c(C(=O)OC)n(CCC(C)C)c2ncc(NC(C)CCn3cccn3)cc12 (stereo not given) | 0.765
9 | COc1cc(CN2CCc3c(cc(Cc4ccccc4C)c(=O)n3CC3CC3)C2)ccc1O | -0.322 (inactive)
10 | COc1ccc(-c2cc3c(n(C)c2=O)CCN(C2CCSC2)C3)c2ccc(C)nc12 (stereo not given) | -0.852 (inactive)
11 | Cc1c(CN2CCc3c(c(C(=O)NC4CCCC4)nn3CC(C)C)C2)c(=O)n(-c2ccccc2)n1C | -0.389 (inactive)
12 | Cc1ccnn1CCC(=O)N1CCc2c(cc(Cc3ccccc3F)c(=O)n2Cc2cccnc2)C1 | -0.36 (inactive)
13 | C=CCn1nc(C(=O)N2CCCCCC2)c2c1CCC(NCc1cc(-c3ccccc3)on1)C2 (stereo not given) | -0.0315 (inactive)
14 | Cc1ccc2c(CC(=O)N3CC(=O)N(CC(C)C)CC(OCc4ccccn4)C3)cc(=O)oc2c1 (stereo not given) | -0.0739 (inactive)
15 | O=C(c1nn(Cc2ccncc2)c2c1CN(Cc1ccsc1)CC2)N1CCCC1 | -0.1 (inactive)
16 | O=C(Oc1ccccc1)N1CCN2C(=O)[C@@H]3C[C@@H](O)CN3C(=O)[C@H]2C1 | 1.95 (inactive)
17 | CC(C)[C@@H]1NC(=O)[C@@H]2C[C@H](NC(=O)c3cc(C(C)(C)C)nn3C)CN2C1=O | 0.0639 (inactive)
18 | COc1ccc(-c2[nH]ncc2CN2CCC3(CC2)C(=O)N(C(C)C)C(=O)N3CCC(C)C)cc1 | 0.0083 (inactive)
19 | CC(C)N1C(=O)N(C)C2(CCN(Cc3ccc4c(c3)Cc3ccccc3-4)CC2)C1=O | -0.247 (inactive)
20 | Cc1ccccc1CN[C@H]1C[C@H]2C(=O)N[C@@H]([C@@H](C)O)C(=O)N2C1 | 0.0812 (inactive)

Row | SMILES | z-score
21 | CN1C(=O)N(CCCc2ccncc2)C(=O)C12CCN(C1CCSCC1)CC2 | -0.208 (inactive)
22 | Cn1c2c(cc(-c3ccc(OC(F)(F)F)cc3)c1=O)CN(C(=O)C1CC(=O)c3ccccc31)CC2 (stereo not given) | 0.0877 (inactive)
23 | COc1ccc(C[C@@H]2NC(=O)[C@H]3CN(C(=O)Oc4ccc(Cl)cc4)CCN3C2=O)cc1 | -0.205 (inactive)
24 | O=c1c(-c2ccccc2Cl)cc2c(n1Cc1ccncc1)CCN(Cc1ccnc3ccccc13)C2 | -0.09 (inactive)
25 | COC(=O)c1c(NC(C)=O)c2cc(NC3CCOCC3)cnc2n1CCc1ccc(OC)cc1 | -0.209 (inactive)
26 | O=C(Nc1ccccc1Cl)N[C@H]1C[C@H]2C(=O)N[C@H](Cc3ccc(O)cc3)C(=O)N2C1 | -0.242 (inactive)
27 | Cc1ccc(-c2cc(C(=O)NCC3CC3)cc(S(=O)(=O)N3CCOCC3)c2)s1 | -0.142 (inactive)
28 | CCc1ccc(CNc2cnc3c(c2)c(NC(=O)c2cccnc2)c(C(=O)OC)n3CC(C)C)o1 | 3.75 (active)
29 | CC(C)C[C@@H]1NC(=O)[C@H]2CN(S(=O)(=O)c3cccc4ccccc34)CCN2C1=O | -0.496 (inactive)
30 | CCCCNC(=O)[C@@H]1C[C@H](CN2CCOCC2)CN(Cc2ccccc2)C1 | -0.071 (inactive)
31 | CC(C)C[C@H]1C(=O)N2CCN(Cc3cccc4ncccc34)C[C@@H]2C(=O)N1C | -0.521 (inactive)
32 | Cc1ccc(Cl)cc1NC(=O)N[C@H]1C[C@H]2C(=O)N[C@H](C(C)C)C(=O)N2C1 | -0.17 (inactive)
33 | CN(C)c1cccc(NC(=O)c2cc(NCc3cnn(C)c3)cc(S(=O)(=O)N3CCCC3)c2)c1 | -0.28 (inactive)
34 | CN1CCCC1CCNC(=O)[C@H]1CNC[C@@H](COc2cccc(F)c2)C1 (stereo not given in full) | -0.0942 (inactive)
35 | Cc1csc(SCC(=O)N2CCc3c(cc(-c4csc5ccccc45)c(=O)n3C)C2)n1 | -0.151 (inactive)
36 | Cc1nc(CN(C)C2CCc3c(c(C(=O)N(C)C)nn3CC3CCCCC3)C2)cs1 (stereo not given) | -0.264 (inactive)
37 | O=C(NCCn1ccnc1)c1cc(NCC2CC2)cc(S(=O)(=O)N2CCCC2)c1 | -0.151 (inactive)
38 | Cc1nnc(CN(C)C(=O)c2cc(-c3ccc(C)s3)cc(S(=O)(=O)N3CCOCC3)c2)o1 | -0.234 (inactive)
39 | CN(Cc1cscn1)C(=O)c1nn(CC2CC2)c2c1CN(C(=O)Cn1cnc3ccccc31)CC2 | 0.533 (inactive)
40 | CC(C)N1CCN(C(=O)c2cc(-c3ccccc3)cc(S(=O)(=O)N3CCSCC3)c2)CC1 | -0.246 (inactive)
